Screening results: PubChem BioAssay, several laboratories
Most compounds without a hit are left out; they make up all but 3.6% or so of the library.
FAS TE block: blocks the thioesterase domain of human fatty acid synthase; recombinant FAS-TE, OMFH fluorogenic substrate, fluorescence endpoint; inhibition, % at 15 µM; actives 0.67% (n = 360,000); AID 602261;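 active = compounds whose normalised, plate-corrected inhibition of enzyme fluorescence in the single-dose primary screen is 50% or more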;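 note: 0% = DMSO with enzyme and 100% = substrate without enzyme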
CRFR2-BP antag: CRF-BP/CRF-R2 complex antagonism; inhibition, % at 11.8 µM; HEK293 CRF-R2/CRF-BP, CRF-induced calcium fluorescence; actives 0.59% (n = 350,000);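 active = inhibition of the ligand-induced calcium signal above about 50% at the single tested concentration, limit read from the data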
CendR NRP1 mod: alters CendR peptide binding to human NRP-1; O14786; FAM-RPARPAR peptide binding to NRP-1, fluorescence polarization; inhibition, % at 25 µM; actives 0.85% (n = 360,000); AID 602438;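 active = inhibition or corrected inhibition above about 18%, plus a signal ratio from 0.5 to 1.5, limit read from the data, passing the limit was not always enough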
Myeloid diff 2: compounds promoting myeloid differentiation; calls only at 10 µM; ER-HoxA9 myeloid progenitors, lysozyme-GFP differentiation, flow cytometry; actives 1% (n = 360,000);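 active = normalized GFP-positive differentiation at or above the plate's own cutoff, the solvent-only control mean plus 3 SD; inconclusive = no clear call, values can overlap the other calls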;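 note: cells exposed to compound for four days before flow analysis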
NadD block: inhibitors of Staphylococcus aureus NadD | purified NadD enzyme, colorimetric absorbance read-out | inhibition, % at 20 µM | actives 0.78% (n = 360,000) | AID 602399; in the data active = inhibition above about 26%
FAS-TE inh conf: FAS thioesterase (human) inhibition, confirmation; shares compounds with FAS TE block; recombinant FAS-TE, OMFH fluorogenic substrate, fluorescence; inhibition, % at 15 µM; actives 45% (n = 2,300); AID 624325;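 active = compounds inhibiting the enzyme by at least 50% at 15 µM in any one of the replicates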;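 note: 0% = enzyme with DMSO only and 100% = wells lacking enzyme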
Starred values were filed as active, the others as inactive; i = inactive; ? = inconclusive; . = not tested or not shown.

SMILES | FAS TE block | CRFR2-BP antag | CendR NRP1 mod | Myeloid diff 2 | NadD block | FAS-TE inh conf
CCOC(=O)N1CCN(S(=O)(=O)c2ccc(C(=O)NNc3nc4c(C)cc(C)cc4s3)cc2)CC1 | 3.0 | -18.1 | 3.8 | i | 14.9 | .
Fc1c(F)c(C(F)(F)F)c(F)c(F)c1N/N=C\c1cccs1 | 62.6* | -46.0 | -8.0 | i | -8.5 | 50.8*
COc1cc(CNc2nc(C)c([N+](=O)[O-])c(C)c2C#N)cc(OC)c1OC | 54.9* | -10.2 | 9.5 | i | -2.1 | 58.8*
COC(=O)N1C(=O)[C@](c2ccccc2)(C2CCCCC2)N1C(=O)OC | 79.8* | 4.2 | -5.0 | i | -1.3 | 94.7*
C[C@H](NC(=O)c1ccccc1)C(=O)N1CCN(Cc2ccc3c(c2)OCO3)CC1 | -9.7 | 2.6 | -8.6 | i | -1.9 | .
O=C1CC(=O)Nc2cc(S(=O)(=O)Nc3ccc(F)cc3Cl)ccc2N1 | -4.6 | -25.0 | 5.6 | i | -3.2 | .
COC(=O)[C@@]12CCCCN1[C@H](c1ccc(-c3ccc(Cl)c(Cl)c3)c(OC)c1)[C@H]1C(=O)N(C)C(=O)[C@H]12 | 60.3* | -4.4 | 13.5 | i | 5.6 | 17.0
CCOC(=O)c1cc2c(=O)n3cccc(C)c3nc2n(CC(C)C)c1=NC(=O)c1ccco1 | 45.1 | 5.5 | -27.6 | i | 9.3 | .
CCOc1ccccc1NC(=O)c1nc(S(=O)(=O)Cc2cccc(C)c2)ncc1Cl | 58.5* | 33.1 | -5.4 | ? | -3.3 | 47.8*
O=C(CSc1nnc(-c2c[nH]c3ccccc23)o1)N1c2ccccc2CCc2ccccc21 | 55.3* | 3.9 | 1.0 | ? | 22.7 | 11.1
N#Cc1cc(NC2CCCC2)c([N+](=O)[O-])cc1C#N | 53.9* | 12.9 | -170.1 | i | -2.2 | 21.8
CSC[C@H]1CN(Cc2ccccc2)C(=O)[C@@H]1CC(=O)Nc1ccc(Br)cc1 | -5.8 | 13.9 | -2.9 | i | -2.4 | .
O=C(NCc1ccccn1)c1ccc(OC2CCN(Cc3ccccc3O)CC2)cc1 | -6.5 | 3.9 | 10.7 | i | -10.4 | .
CCNc1nc(-c2cc(C)n(Cc3ccco3)c2C)cs1 | -56.0 | 2.4 | 1.8 | i | 22.8 | .
Cc1cccn2c(=O)c3cc(S(=O)(=O)c4ccccc4)c(=N)n(Cc4ccco4)c3nc12 | -0.7 | 6.9 | -17.0 | i | 2.3 | .
COc1ccc2nc(/N=C(\N)NC(=O)N3c4ccccc4Sc4ccccc43)nc(C)c2c1 | 13.6 | 26.2 | 13.0 | i | 6.4 | .
COc1ccc(OCC(=O)O/N=C(\N)Cc2ccc(Cl)cc2)cc1 | -12.1 | 2.2 | 4.6 | i | -3.5 | .
CCOc1ccc(NS(=O)(=O)c2cc(C(=O)N3CCCC3)ccc2Cl)cc1 | -0.9 | -3.3 | 3.6 | i | -3.6 | .
Cc1ccc(S(=O)(=O)Oc2ccc(/C=C(/NC(=O)c3ccccc3)C(=O)Nc3ccccc3)cc2)cc1 | 55.1* | -6.3 | -5.1 | i | 5.3 | 17.5
Cc1cc(-c2ccc(C(C)C)c(S(=O)(=O)N3CCN(c4ccccn4)CC3)c2)on1 | 27.7 | -16.2 | 8.4 | ? | 10.6 | .
CC(=O)Oc1ccc(C(=O)N2c3ccccc3NC(=O)C2C)cc1 (stereo not drawn) | -0.1 | 17.4 | 7.3 | i | 1.1 | .
NC1=C(Cl)C(=O)c2ccc(S(N)(=O)=O)cc2C1=O | 35.4 | 6.3 | 22.8 | ? | -2.1 | .
O=C(O)CC(NC(=O)C(c1ccccc1)c1ccccc1)c1cccc([N+](=O)[O-])c1 (stereo not drawn) | 51.8* | 4.8 | 2.8 | i | -4.0 | 63.6*
CC(=O)Nc1ccc(N2CCOCC2)c([N+](=O)[O-])c1 | -0.3 | 24.6 | 8.5 | i | -0.4 | .
NC(=O)c1c(NC(=O)C(=O)N2CCOCC2)sc2c1CCC2 | -8.0 | 6.1 | -129.7 | i | -6.0 | .
SMILES | FAS TE block | CRFR2-BP antag | CendR NRP1 mod | Myeloid diff 2 | NadD block | FAS-TE inh conf
CCOC(=O)c1sc(=S)n(-c2ccc(OC)cc2)c1C | 18.5 | -6.1 | -0.2 | i | -2.8 | .
CCC(C)NC(=O)[C@H]1N2C(=O)c3c(ccc(OC)c3OC)C2SC1(C)C (stereo partly drawn) | 0.7 | 4.9 | -0.2 | i | 1.3 | .
NC(=S)N=Nc1c(O)n(CC(=O)Nc2ccccc2)c2ccccc12 | -4.0 | -1.8 | 9.0 | i | 4.6 | .
Cc1ccc(NC(=O)c2ncn(CC(=O)NCc3ccc4[nH]ccc4c3)n2)cc1C | -3.3 | 20.0 | -2.2 | i | 0.4 | .
O=C(CCC(=O)Nc1ccc(Br)cc1)N/N=C/c1cc([N+](=O)[O-])ccc1O | 56.3* | -13.5 | -5.0 | i | 6.2 | 63.5*
CCC(=O)c1cn(CC(=O)Nc2ccc(C)cc2)c2ccccc12 | -6.8 | -11.0 | 4.4 | i | -9.3 | .
COc1ccc(C/C(N)=N/OC(=O)c2cccc([N+](=O)[O-])c2)cc1 | 54.0* | 37.9 | 6.1 | i | -0.9 | 48.1*
COc1ccc(OC)c(NC(=O)C2(C)CCN2C(=O)Cc2ccc(Cl)cc2Cl)c1 (stereo not drawn) | 16.3 | . | -7.8 | i | -1.1 | .
Cc1csc2c(=O)sc(NC(=O)c3ccc(F)cc3Cl)nc12 | 84.0* | 1.9 | -8.6 | i | -8.7 | 4.0
COc1ccc(C2C(C#N)=C(N)OC3=C2C(=O)CC(C)C3)c(OC)c1OC (stereo not drawn) | -4.9 | 0.9 | -7.2 | i | 6.7 | .
COc1ccc(NC(=O)/C(=C\c2ccc(OS(=O)(=O)c3ccc(C)cc3)cc2)NC(=O)c2ccccc2)cc1 | 54.4* | 1.3 | -16.0 | i | 8.2 | 15.4
CSc1sccc1/C=C(/C#N)C(=O)c1ccco1 | -9.8 | 13.7 | -31.6 | i | -2.7 | .
Cc1nn(-c2ccc([N+](=O)[O-])cc2)c2c1C(c1ccc(OC(F)F)cc1)N1C(=N2)C(=O)Nc2ccccc21 (stereo not drawn) | 85.8* | -7.4 | -22.5 | i | 3.0 | 14.9
O=C(Nc1nnc(-c2ccccc2Cl)s1)C1CCN(S(=O)(=O)c2ccc(Cl)cc2)CC1 | 71.5* | 0.7 | -3.2 | i | 8.2 | 9.0
CCCOc1ccc(NC(=O)CC2C(=O)N(C)C(=S)N2Cc2cccs2)cc1 (stereo not drawn) | 63.9* | 0.9 | 3.6 | i | -9.0 | 65.4*
COC(=O)c1ccccc1NC(=O)c1nc(S(=O)(=O)Cc2ccccc2)ncc1Cl | 54.4* | 54.3* | 3.8 | ? | 8.7 | 34.9
CC1(C)CC[C@]2(C(=O)n3ccnc3)CC[C@]3(C)[C@H](C(=O)C=C4[C@@]5(C)C=C(C#N)C(=O)C(C)(C)[C@@H]5CC[C@]43C)[C@@H]2C1 | 96.2* | -97.5 | -130.1 | ? | 43.4* | 68.5*
COc1cc2ncc(S(=O)(=O)c3ccccc3)c(N3CCCC(C)C3)c2cc1OC (stereo not drawn) | 78.5* | 12.0 | 5.3 | ? | 4.3 | 70.8*
Cc1cc(C)c(S(=O)(=O)ON2C(=O)c3ccccc3C2=O)cc1C | 90.8* | 12.1 | -1.6 | i | 0.8 | 95.0*
